Measurements reported in PubChem BioAssay (NCI).
The panel holds about 83,000 compounds, 20% with a hit somewhere; the sample as a whole holds those more often.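 Activity criterion: percent growth below 10, measured after cells in 96-well plates were exposed to a single compound concentration for 48 hours.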 A number with no mark means an inactive call. The source made the active and inactive calls.

How the values were obtained:
Assay in all cases: NCI-60 one-dose screen, 48 h (100 = growth as untreated, 0 = no growth, -100 = all killed)
Settings in all cases: 10 µM unless noted
NCI-H23 lung = test system: NCI-H23 lung
NCI-H226 lung = test system: NCI-H226 lung
NCI-H322M lung = test system: NCI-H322M lung
HOP-62 NSCLC = test system: HOP-62 NSCLC
NCI-H460 lung = test system: NCI-H460 lung
HOP-92 NSCLC = test system: HOP-92 NSCLC
NCI-H522 lung = test system: NCI-H522 lung
A549/ATCC NSCLC = test system: A549/ATCC NSCLC
786-0 renal = test system: 786-0 renal
COLO 205 colon = test system: COLO 205 colon
DU-145 prostate = test system: DU-145 prostate
K-562 leukemia = test system: K-562 leukemia
MALME-3M melanoma = test system: MALME-3M melanoma
MDA-MB-231 breast = test system: MDA-MB-231 breast
RXF 393 renal = test system: RXF 393 renal
SF-268 CNS = test system: SF-268 CNS
SF-295 CNS = test system: SF-295 CNS
SF-539 CNS = test system: SF-539 CNS
UACC-257 melanoma = test system: UACC-257 melanoma
M14 melanoma = test system: M14 melanoma

| Compound | growth (NCI-H23 lung) | growth (NCI-H226 lung) | growth (NCI-H322M lung) | growth (HOP-62 NSCLC) | growth (NCI-H460 lung) | growth (HOP-92 NSCLC) | growth (NCI-H522 lung) | growth (A549/ATCC NSCLC) | growth (786-0 renal) | growth (COLO 205 colon) | growth (DU-145 prostate) | growth (K-562 leukemia) | growth (MALME-3M melanoma) | growth (MDA-MB-231 breast) | growth (RXF 393 renal) | growth (SF-268 CNS) | growth (SF-295 CNS) | growth (SF-539 CNS) | growth (UACC-257 melanoma) | growth (M14 melanoma) |
| --- | --- | --- | --- | --- | --- | --- | --- | --- | --- | --- | --- | --- | --- | --- | --- | --- | --- | --- | --- | --- |
| Cc1ccc(-c2nc([P+](c3ccccc3)(c3ccccc3)c3ccccc3)c(N3C[C@H]4C[C@H](C3)c3cccc(=O)n3C4)o2)cc1 | 82.3% | 108% | 94.3% | 90.4% | 105% | 62.6% | 74.3% | 99.1% | 97.1% | 48.9% | 98.3% | 47.3% | 74.5% | 90.9% | 79.8% | 91.1% | 96.1% | 99.7% | 37.5% | 82.3% |
| Cc1nc([P+](c2ccccc2)(c2ccccc2)c2ccccc2)c(Sc2sc(-c3ccccc3)nc2[P+](c2ccccc2)(c2ccccc2)c2ccccc2)o1 | 3.75% (active) | 47.6% | 28.2% | 9.57% (active) | 3.38% (active) | -18.9% (active) | 3.53% (active) | 11.5% | 20.2% | -43.4% (active) | 19.7% | 9.67% (active) | 6.38% (active) | 14.2% | 26.7% | 18.2% | 1.87% (active) | 22.3% | 8.5% (active) | 15.5% |
| CN1CCN(CC#CCn2c3c(c4ccccc42)C[C@]2(C)[C@H]4CC[C@@H]5[C@H]6[C@H]7OC(=O)[C@@]6(CCC7(C)C)CC[C@@]5(C)[C@]4(C)CC[C@H]2C3(C)C)CC1 | 92.7% | 91.6% | 106% | 95.2% | 98.6% | 67.4% | 102% | 58.6% | 107% | 108% | 35.4% | 12.7% | 113% | 42.7% | 67.1% | 92.9% | 104% | 89.1% | 109% | 80.9% |
| C=C(C)[C@@H]1CC[C@]2(C)[C@H](CC[C@@H]3[C@H]4[C@H]5OC[C@@]4(CCC5(C)C)CC[C@]32C)[C@@]1(C)CCCN | 83.3% | 100% | 30.9% | 96.3% | -28.6% (active) | 50.9% | 97.6% | 55.1% | 49.1% | -58.2% (active) | 66.2% | 3.82% (active) | -48.5% (active) | 16.7% | 17.4% | 92.1% | -4.38% (active) | 87% | 101% | 25.8% |
| CCCCC[C@H]1C/C=C2/C(=O)C(Cl)=C[C@@H]2C/C=C\CCCC(=O)O[C@@H](CCCCC)C/C=C2/C(=O)C(Cl)=C[C@@H]2C/C=C\CCCC(=O)O1 | -24.7% (active) | -34.3% (active) | -31.2% (active) | -52.8% (active) | -27.2% (active) | -63.4% (active) | -67.3% (active) | -51.4% (active) | -66.9% (active) | -76.4% (active) | -31.4% (active) | 0.851% (active) | -14.1% (active) | -29.9% (active) | -87.5% (active) | 1.58% (active) | -27.3% (active) | -11.3% (active) | -63.5% (active) | -61.5% (active) |
| CCOc1ccc(NC(=O)c2ccoc2COc2ccccc2)cc1 | 103% | 111% | 99.7% | 111% | 112% | 95.2% | 93.9% | 103% | 105% | 123% | 106% | 88.8% | 100% | 98.7% | 106% | 97.8% | 101% | 98.5% | 106% | 104% |
| COc1cc(/C=C/c2cc(/C=C/c3ccc(O)c(OC)c3)n(-c3ccc(Cl)cc3)c(=O)n2)ccc1O | 93.7% | 91.3% | 82% | 90.1% | 92.3% | 88.6% | 91.3% | 98.1% | 92.6% | 91.3% | 91.7% | 72.6% | 100% | 60.3% | 90.7% | 76.1% | 97.3% | 78.1% | 97% | 88.3% |
| COc1cc(-c2cc3ncccc3c3nc(N)c4cccnc4c23)cc(OC)c1OC | 24.5% | 38.7% | 44.3% | 27.3% | 3.55% (active) | 41.2% | 17.4% | 12.7% | 12.9% | -15.6% (active) | 2.16% (active) | 16.3% | 50.9% | 36.5% | 10.9% | 29.6% | 12.4% | -1.92% (active) | 44.3% | 4.68% (active) |
| C=C(C)[C@@H]1CC[C@]2(C(=O)OC)CC[C@]3(C)[C@H](CC[C@@H]4[C@@](C)(CC/C(N)=N/O)[C@H](C(=C)C)CC[C@]43C)[C@@H]12 | 107% | 97.2% | 105% | 103% | 99.5% | 102% | 95.4% | 91.8% | 94.7% | 107% | 104% | 86.3% | 98.2% | 104% | 112% | 96.6% | 96.4% | 97.5% | 103% | 99.1% |
| C=C(C)[C@@H]1CC[C@]2(C)[C@H](CC=C3[C@@H]4CC(C)(C)CC[C@]4(C=O)CC[C@]32C)[C@@]1(C)CCCN | 86.4% | 85.5% | 86.5% | 88.9% | 86.3% | 62% | 91.8% | 77.6% | 90.4% | -62.3% (active) | 93.3% | 1.54% (active) | 68.8% | 75.2% | 67.1% | 83.2% | 93.2% | 89.3% | 81% | 63.9% |
| CCNCCCn1c2c(c3ccc([N+](=O)[O-])cc3c1=O)C(=O)c1cc(OC)cnc1-2 | -57.2% (active) | -44% (active) | 2.15% (active) | -66.6% (active) | -63% (active) | -11.5% (active) | -16.1% (active) | -81.8% (active) | -91.7% (active) | -30.9% (active) | 2.6% (active) | -3.04% (active) | -61.8% (active) | -32.6% (active) | -85.8% (active) | 1.69% (active) | -1.1% (active) | -48.2% (active) | -45.3% (active) | -37.1% (active) |
| N#CC1=C(N)Oc2ccc3ccccc3c2C1c1ccccc1Cl (stereo not given) | 61.6% | 70.8% | 74.9% | 38.7% | 20.4% | 69.1% | 34.4% | 53% | 42.4% | 39.3% | 73.3% | 13.2% | 46.2% | 51.3% | 58.7% | 57.7% | 11.7% | 35% | 66.7% | 13.4% |
| Brc1cnc2[nH]cc(-c3nnc(-c4ccccc4)o3)c2c1 | 78.5% | 66.4% | 77.5% | 85.2% | 80.9% | 74.7% | 76.7% | 81.2% | 73.6% | 82.9% | 57.9% | 73.3% | 78.9% | 63% | 26.8% | 81.2% | 85.8% | 89.6% | 112% | 76.6% |
| CC(C)C[C@@H](NC(=O)[C@@H](Cc1ccccc1)NC(=O)c1cnccn1)B1O[C@H]2[C@H](O)[C@@H](C(=O)NCCCC[C@@H]3NC(=O)[C@@H](Cc4ccccc4)NC(=O)[C@H](CC(=O)O)NC(=O)CNC(=O)[C@H](CCCN=C(N)N)NC3=O)O[C@@H](CN)[C@H]2O1 | -29.2% (active) | -45.8% (active) | 6.41% (active) | -50.5% (active) | -44.6% (active) | -70.4% (active) | -67.9% (active) | -55.2% (active) | -12.8% (active) | -81.1% (active) | -8.32% (active) | 2.76% (active) | -20.6% (active) | -9.73% (active) | -85.9% (active) | -37.1% (active) | -73.5% (active) | -31.9% (active) | -28% (active) | -0.783% (active) |
